Screening data from PubChem BioAssay.
ABHD5-PLIN5 inh: ABHD5-PLIN5 protein interaction inhibition. Q00G26+Q8WTS1. Split G. princeps luciferase complementation, luminescence, 4 h. inhibition, % at 4 µM. 0.78% of 360,000 active. AID 602281;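 active = inhibition above the mean inhibition across every tested compound plus 3 SD, cut at about 22% in these data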;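 note: 0% = DMSO only wells and the 100% control is not disclosed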
Target sequence (Q00G26 whole entry, looked up): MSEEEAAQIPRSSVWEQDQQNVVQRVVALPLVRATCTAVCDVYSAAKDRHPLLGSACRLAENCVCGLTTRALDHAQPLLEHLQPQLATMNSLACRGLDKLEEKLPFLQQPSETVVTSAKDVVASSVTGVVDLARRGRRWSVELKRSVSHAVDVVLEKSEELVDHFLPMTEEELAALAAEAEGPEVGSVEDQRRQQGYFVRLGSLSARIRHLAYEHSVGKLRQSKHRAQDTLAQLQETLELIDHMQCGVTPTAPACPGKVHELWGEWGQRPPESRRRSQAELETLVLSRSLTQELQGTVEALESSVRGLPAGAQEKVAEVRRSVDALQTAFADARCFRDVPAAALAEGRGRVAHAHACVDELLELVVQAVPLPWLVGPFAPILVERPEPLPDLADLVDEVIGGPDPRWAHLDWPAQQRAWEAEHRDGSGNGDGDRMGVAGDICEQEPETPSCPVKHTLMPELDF
Target sequence (Q8WTS1 whole entry, looked up): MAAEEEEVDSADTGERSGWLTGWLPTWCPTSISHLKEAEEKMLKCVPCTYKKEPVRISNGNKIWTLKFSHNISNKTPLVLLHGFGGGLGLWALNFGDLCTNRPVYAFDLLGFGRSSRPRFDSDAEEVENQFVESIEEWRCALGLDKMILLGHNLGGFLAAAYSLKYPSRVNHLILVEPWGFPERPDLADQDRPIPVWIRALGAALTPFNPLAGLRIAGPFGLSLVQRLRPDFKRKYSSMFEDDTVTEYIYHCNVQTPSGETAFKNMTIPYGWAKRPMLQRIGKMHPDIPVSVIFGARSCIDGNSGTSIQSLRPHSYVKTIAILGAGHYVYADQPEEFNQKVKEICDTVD
KKLEB tox: reduces viability of KKLEB cystic fibrosis airway cells | KKLEB CF airway cells viability, ATPlite luminescence, overnight; active compounds read low; cells stimulated with P. aeruginosa culture filtrate | 0.36% of 360,000 active | activity change (cytotoxicity), % at 5 µM;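 active = corrected activity change at or below -50% at 5 µM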
HIF-2a block: HIF-2a inhibition. AID 624352. 786-0 RCC cells HIF-2a reporter, luciferase luminescence, overnight. inhibition, % at 18.8 µM. 0.72% of 360,000 active;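 active = inhibition of the luminescence signal of 40% or more relative to plate controls, in a single-dose primary screen at 18.75 µM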
CF NFkB inh: blocks PAF-induced NF-kB reporter in cystic fibrosis cells; KKLEB NF-kB-GFP reporter, GFP fluorescence overnight; inhibition, % at 5 µM; 0.86% of 360,000 active; AID 588850;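 active = at least 50% inhibition at 5 µM, scaled per plate between neutral and stimulator controls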;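 note: PAF is a Pseudomonas aeruginosa culture filtrate used as stimulus; plate controls were PAF-stimulated DMSO wells for no effect and unstimulated DMSO wells for full effect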
TRPM1 prom inh: reduces MITF-dependent TRPM1 promoter luciferase signal. AID 488899. 0.83% of 330,000 active. SK-MEL-5 TRPM1 promoter luciferase, 24 h. inhibition, % at 12.5 µM;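 active = mean inhibition across replicates of 60% or more, whatever share of single replicates reaches that level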
Peg3 promoter: inhibitors of Peg3 promoter. HeLa PEG-Prom luciferase reporter, luminescence, overnight. inhibition, % at 20 µM. 1.7% of 360,000 active;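 active = inhibition of at least 50% at 20 µM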
Mdm2-MdmX confirm: Mdm2/MdmX (human) interaction inhibition, confirmed; shares compounds with HIF-2a block; SaOS-2 split-luciferase Mdm2/MdmX complementation, luminescence; inhibition, % at 8 µM; 99% of 740 active;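 active = mean inhibition of the luminescence signal across two replicates at or above 26 percent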
HIF-2a conf: confirmation of HIF-2a inhibitors | shares compounds with HIF-2a block | 786-0 RCC cells, HIF-2a luciferase reporter luminescence, overnight | inhibition, % at 18.8 µM | 56% of 1,800 active | AID 651580;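 active = mean inhibition across four replicates of at least 40 percent at the single tested concentration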
HIF-1a cs: inhibits HIF-1a reporter, a counter-screen for HIF-2a inhibitors; shares compounds with HIF-2a block; MiaPaCa-2 HIF-1a luciferase reporter, desferoxamine, overnight; inhibition, % at 18.8 µM; 72% of 1,800 active; AID 651589;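 active = mean inhibition of the reporter signal across four replicates at the single tested dose of 50% or more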
* = called active by the depositor; ? = inconclusive; . = no result shown. Only some compounds are listed: those with a hit (about 3.1% of all), similar ones and a draw of the others.

SMILES	ABHD5-PLIN5 inh	KKLEB tox	HIF-2a block	CF NFkB inh	TRPM1 prom inh	Peg3 promoter	HIF-2a conf	HIF-1a cs	others
N#Cc1c(NC(=O)CSc2ncn[nH]2)sc2c1CCCC2	5	11	90*	18	73*	14	94*	71*
CN(C)S(=O)(=O)c1cccc(C(=O)OCC(=O)c2c(N)n(C)c(=O)n(C)c2=O)c1	0	2	41*	-4	6	9	-10	-8
Cc1ccc(NC(=O)CN2CCN(S(=O)(=O)c3cccs3)CC2)cc1S(=O)(=O)N(C)C	6	3	12	-9	16	9	.	.
Cc1ccc(Nc2nc(N)nc(CN3CCCCCC3)n2)c(C)c1	5	-1	14	5	-1	-3	.	.
COc1ccc(/C=N/NC(=O)c2cc(C34CC5CC(CC(C5)C3)C4)[nH]n2)cc1O	-2	0	55*	5	2	17	0	32
O=C(CCl)Nc1cccc(S(=O)(=O)N2CCCCCC2)c1	2	-41	46*	0	75*	73*	3	67*
Cc1ccc(N=CC=C2OC(C)(C)C(C)(C)O2)c(C)c1	2	-4	14	-13	-3	-3	.	.
CCOC(=O)COc1c(Br)cc(/C=C2\SC(=O)N(CC(=O)N3CCCC3)C2=O)cc1OC	4	-6	49*	15	11	7	8	42
CCSc1nc(COC(=O)NC)c(COC(=O)NC)n1C	-10	-9	-1	20	-2	7	.	.
O=C(CSc1n[nH]c(=O)n1C1CC1)Nc1ccccc1	-5	20	3	-3	10	5	.	.
CSc1cccc(N2CC(C(=O)Nc3cccc(S(=O)(=O)N4CCCC4)c3)CC2=O)c1 (stereo not given)	0	-7	7	38	14	13	.	.
COc1ccc(OCc2cccc(C(=O)Nn3cc([N+](=O)[O-])cn3)c2)cc1	-2	-10	62*	2	60	-135	84*	-47
C=C(C(=O)c1ccccc1)C(c1ccccc1)C(C)C(=O)c1ccccc1 (stereo not given)	3	-13	81*	0	10	38	45*	96*
CCOC(=O)C(CC)(CC)C(=O)/C=C/c1cccc(Br)c1	18	1	87*	24	30	109*	69*	104*
CCCOc1ccc(NC(=O)CC2C(=O)N(CC)C(=S)N2CCNC(C)=O)cc1 (stereo not given)	6	-3	22	8	-5	6	.	.
COc1ccc(CC(=O)N2CCCC2)c(OC)c1	8	6	5	-2	-11	11	.	.
COC(=O)Cn1ccc(N(C)C)c(C#N)c1=O	6	2	12	12	7	14	.	.
CC1(C)CCC(=NNC(N)=S)CC1	0	7	-3	-13	-7	-7	.	.
CCn1c(N)nc2c1c(=O)n(C)c(=O)n2C	2	8	8	15	-9	3	.	.
Cc1nc2cc(-c3ccccc3)nn2c(C)c1CCC(=O)NCc1ccco1	8	0	69*	2	32	-59	79*	37
COc1ccc(C=NNC(=S)Nc2ccc(F)cc2)cc1OC	0	1	48*	-17	14	7	6	38
CCCn1ncc(CN2CCC(CO)(CC3CCCCO3)CC2)c1C (stereo not given)	3	-18	40*	7	-3	-3	5	4
CC(=O)Oc1ccc(C(=O)Nc2cc(C)on2)cc1	5	5	-148	-1	-33	-122	.	.
Cc1ccc(C(=O)NNc2ncnc3c2cnn3C)cc1	1	2	4	4	-9	3	.	.
COc1ccc(OCc2cccc(C(=O)Nc3cc(C)on3)c2)cc1	-4	12	66*	-29	?	-1	68*	-47
